Some test systems named below: T-47D breast; BT-549 breast; MDA-MB-435 melanoma; SW-620 colon; MCF7 breast; HCT-116 colon; HCC-2998 colon; KM12 colon.
What all share (assay): NCI-60 one-dose screen, 48 h (100 = growth as untreated, 0 = no growth, -100 = all killed)
What all share (settings): 10 µM unless noted

About 83,000 compounds went through this panel and 20% of them were active in at least one assay; those are over-represented in the sample as a whole.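 Method: cells in 96-well plates; compound added at one concentration; 48 h incubation; percent growth measured; values under 10 scored active.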 A number with no mark means an inactive call. Active and inactive are the calls of the source.

On to `CN(C)CCOC(=O)Nc1ccccc1Cl`, for which the growth in the assay with T-47D breast was 112%; in the assay with BT-549 breast it was 99.3%; in the assay on MDA-MB-435 melanoma, 105%; in the assay with SW-620 colon, 109%; in the assay on MCF7 breast, 103%; in the assay on HCT-116 colon, 103%. Besides, the growth is 111% in the assay with HCC-2998 colon and 112% in the assay on KM12 colon.
On to `COc1ccc(S(=O)(=O)n2cc(C(=O)C(=O)Nc3ccncc3)c3ccccc32)cc1F`, for which the growth in the assay on T-47D breast was 67.9%; in the assay with BT-549 breast it was 77%; in the assay with MDA-MB-435 melanoma, 58%; with SW-620 colon it was 83.3%; with MCF7 breast, 69.8%; with HCT-116 colon it was 69.5%. The growth is 73.5% in the assay with HCC-2998 colon and 75% in the assay with KM12 colon.
`CCN(CC)c1ccc(CNc2ccnc3ccccc23)cc1`: the growth is 29% with T-47D breast; 45.4% with BT-549 breast; 48.2% in the assay on MDA-MB-435 melanoma; 70.8% with SW-620 colon; 33.3% in the assay on MCF7 breast; 30.3% with HCT-116 colon. In addition, the growth was 36.9% with HCC-2998 colon and 73.6% in the assay on KM12 colon.
`O=[N+]([O-])c1ccc(OCCCOc2ccccc2)cc1`: the growth in the assay with T-47D breast was 110%; in the assay on BT-549 breast, 93.1%; in the assay on MDA-MB-435 melanoma, 99%; in the assay with SW-620 colon, 107%; in the assay on MCF7 breast, 93%; with HCT-116 colon, 97.4%. The growth with HCC-2998 colon and in the assay with KM12 colon was 101% throughout.
As to `Clc1cc2c(nn1)Nc1ccccc1S2`, the growth with T-47D breast was 85%; in the assay on BT-549 breast, 103%; with MDA-MB-435 melanoma, 98.1%; in the assay with SW-620 colon, 103%; in the assay on MCF7 breast, 85.3%; in the assay with HCT-116 colon, 96.5%. Besides, the growth with HCC-2998 colon was 114%; in the assay on KM12 colon it was 102%.
With `O=C(CN1CCN(c2cc3c(cc2F)c(=O)c(C(=O)N/N=C/c2ccccc2O)cn3C2CC2)CC1)N/N=C\c1ccccc1O`, the growth in the assay with T-47D breast is 17.9%; in the assay on BT-549 breast, 45.5%; in the assay with MDA-MB-435 melanoma, 17.6%; with SW-620 colon it was 36.6%; in the assay on MCF7 breast, 10%; in the assay on HCT-116 colon, 15.6%. For the same molecule, the growth in the assay with HCC-2998 colon is 39.5%; with KM12 colon it was 18.3%.
As for `O=Nc1c(-c2cccc([N+](=O)[O-])c2)nc2ncccn12`, the growth in the assay on T-47D breast was 73%; in the assay with BT-549 breast, 73.4%; in the assay with MDA-MB-435 melanoma it was 99.2%; with SW-620 colon it was 18.2%; in the assay with MCF7 breast, 70.2%; in the assay with HCT-116 colon it was 51.1%. The growth was 93.6% in the assay with HCC-2998 colon and 89.3% with KM12 colon.
As for `C=C1c2nc3ccccc3n2C=C(c2ccc(Cl)cc2)N1Cc1ccccc1`, the growth in the assay with T-47D breast was 66%; with BT-549 breast it was 142%; in the assay with MDA-MB-435 melanoma it was 98.1%; with SW-620 colon, 86.9%; with MCF7 breast, 63%; in the assay on HCT-116 colon it was 63%. Further, the values for the growth with HCC-2998 colon and in the assay on KM12 colon were 89.2% and 86.9%, respectively.
As to `CC(O)CN1CCCCC1` (configuration not stated), the growth with T-47D breast is 137%; in the assay with BT-549 breast, 101%; in the assay with MDA-MB-435 melanoma, 105%; in the assay with SW-620 colon, 102%; in the assay on MCF7 breast it was 103%; in the assay with HCT-116 colon, 110%. Further, the values for the growth in the assay with HCC-2998 colon and in the assay on KM12 colon were 115% and 106%, respectively.
`CCCN=C1NC(=O)/C(=C/c2nc(-c3ccc(OC)cc3)n3ccccc23)S1`: the growth is 87.3% in the assay with T-47D breast; 90.5% in the assay with BT-549 breast; 109% in the assay on MDA-MB-435 melanoma; 72.9% with SW-620 colon; 77.5% in the assay on MCF7 breast; 26.3% with HCT-116 colon. Besides, the growth in the assay on HCC-2998 colon is 97%; in the assay with KM12 colon, 48.8%.
Consider `COc1ccc(-c2cnnn2-c2nonc2-n2cccc2)cc1OC`, for which the growth in the assay on T-47D breast was 45.3%; with BT-549 breast, 60.1%; with MDA-MB-435 melanoma, -36.9% (active); with SW-620 colon, 27%; in the assay on MCF7 breast, 30.4%; in the assay with HCT-116 colon, 35.6%. Moreover, the growth was 62% in the assay with HCC-2998 colon and 31.7% in the assay on KM12 colon.
As for `COc1ccc2c(c1)[nH]c(=O)c1c3cccc(F)c3cn21`, the growth in the assay on T-47D breast is 63.9%; in the assay with BT-549 breast it was 42.8%; in the assay with MDA-MB-435 melanoma it was -51.9% (active); with SW-620 colon it was 27.2%; in the assay on MCF7 breast, 22.3%; in the assay on HCT-116 colon it was 24.6%. Besides, the growth with HCC-2998 colon was 31.9%; with KM12 colon it was 8.44% (active).
Take `CC(=O)c1cc2c(N)c(C(=O)Nc3cccc4c3OCCO4)sc2nc1C`: the growth with T-47D breast was 56%; in the assay on BT-549 breast, 103%; with MDA-MB-435 melanoma, 24.1%; with SW-620 colon, 95.1%; in the assay with MCF7 breast, 94.9%; in the assay with HCT-116 colon it was 96.4%. The growth in the assay on HCC-2998 colon is 95%; in the assay with KM12 colon it was 98.7%.
With `Brc1ccc(-c2[nH]ncc2-c2c[nH]c3ccccc23)cc1`, the growth was 88.2% in the assay on T-47D breast; 80.1% in the assay with BT-549 breast; 92.7% with MDA-MB-435 melanoma; 96.2% in the assay on SW-620 colon; 66.8% with MCF7 breast; 98.4% in the assay on HCT-116 colon. For the same molecule, the growth was 112% in the assay with HCC-2998 colon and 94.3% with KM12 colon.

Source of the values: PubChem BioAssay (NCI).
